NadD block: blocks S. aureus nicotinate mononucleotide adenylyltransferase; purified NadD enzyme, colorimetric absorbance read-out; inhibition, % at 20 µM; actives 0.78% (n = 360,000); in the data active = inhibition above about 26%
GRIN3A LBD mod: modulates the human NR3A ligand-binding domain. actives 2.5% (n = 340,000). AID 1259313. Tm shift relative to glycine control, % at 25 µM. NR3A LBD differential scanning fluorimetry, Tm shift; 0% = protein alone, 100% = glycine-bound protein;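 active = melting temperature shift of at least 10% of the positive control shift, at one fixed dose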
FAS TE block: blocks the thioesterase domain of human fatty acid synthase | P49327 | recombinant FAS-TE, OMFH fluorogenic substrate, fluorescence endpoint | inhibition, % at 15 µM | actives 0.67% (n = 360,000) | AID 602261;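 active = compounds whose normalised, plate-corrected inhibition of enzyme fluorescence in the single-dose primary screen is 50% or more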;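 note: 0% = DMSO with enzyme and 100% = substrate without enzyme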
rCAG binder: binds r(CAG) RNA repeats; r(CAG) RNA repeat, TO-PRO-1 dye displacement fluorescence; inhibition, % at 3 µM; actives 1.3% (n = 370,000); AID 651821;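 active = inhibition above the plate cutoff, the mean of all test compounds on that plate plus 3 SD, cut at about 35% in these data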;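 note: 0% = DMSO alone and 100% = 100 µM mitoxantrone as full dye displacement; higher means more dye released from RNA so lower well fluorescence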
NadD inh conf: confirmation of Staphylococcus aureus NadD inhibitors | shares compounds with NadD block | purified S. aureus NadD, colorimetric enzyme assay | inhibition, % at 20 µM | actives 13% (n = 2,000) | AID 624309; in the data active = inhibition mostly above about 42%, no sharp cut-off; inactive = mostly below about 42%
* = called active by the depositor; nt = no result shown. Only some compounds are listed: those with a hit (about 4.3% of all), similar ones and a draw of the others.

SMILES | NadD block | GRIN3A LBD mod | FAS TE block | rCAG binder | NadD inh conf
Cc1ccc([N+](=O)[O-])cc1S(=O)(=O)Nc1cccc(-c2ccc(N3CCCC3)nn2)c1 | 43.8* | 11.7* | 44.4 | 32.2 | 54.5*
CC(C)CNC(=O)C1Nc2ccc(OC(F)(F)F)cc2C2C=CCC12 (configuration not stated) | 2.6 | -3.2 | -8.7 | 21.1 | nt
CC(NCc1ccco1)C(=O)N1CCN(Cc2ccccc2F)CC1 (configuration not stated) | nt | nt | nt | 6.0 | nt
Cc1cc(-c2csc(N)n2)c(C)n1C | 74.6* | -1.0 | -81.7 | 12.8 | -7.5
Cc1ccccc1NC(=O)CN1CCN(c2nc(-c3ccccc3)cs2)CC1 | nt | nt | nt | 4.9 | nt
CC(C)CN(CC(C)C)C(=O)c1cn(C(C)c2ccccc2)nn1 (configuration not stated) | nt | nt | nt | -1.3 | nt
CCCCC1=CC2=CC(=O)C(C)(OC(=O)CC)C(=O)C2=CO1 (configuration not stated) | 32.6* | -4.3 | -0.4 | 23.9 | 45.3*
N#Cc1c(SCc2c(Cl)cccc2Cl)nc(N)[nH]c1=S | 30.3* | 8.1 | 10.3 | 23.5 | 47.3*
O=C(NN=Cc1ccc(O)cc1)C(=O)NN=Cc1ccc(O)cc1 | 0.2 | 8.3 | -4.6 | 5.3 | nt
O=S(=O)(Nc1cccc(-c2ccc(N3CCCCCC3)nn2)c1)c1ccc(C(F)(F)F)cc1 | 36.2* | 4.8 | 39.4 | 30.2 | 23.1
N#Cc1[nH]nc2nc[nH]c(=O)c12 | nt | nt | nt | 1.5 | nt
CC1CCCN(C(=O)Nc2ccc([N+](=O)[O-])cc2)C1 (configuration not stated) | nt | nt | nt | 3.1 | nt
COc1ccc(OC)c(-c2oc3ccccc3c(=O)c2O)c1 | -3.9 | -1.0 | 2.3 | -0.3 | nt
CCN(CC)C(=O)CSc1nc2c(sc(=S)n2CC)c(=O)n1-c1ccccc1 | 3.9 | -2.6 | 9.9 | -4.5 | nt
Cc1ccc(Cl)cc1N1CCN(S(=O)(=O)c2ccc3[nH]c(=O)c(=O)[nH]c3c2)CC1 | 37.4* | -9.8 | 35.2 | 12.2 | 49.0*
COc1ccc(C2CC(c3ccccc3)=NN2C(=O)CN2N=NC3C(=O)N(c4cccc(F)c4)C(=O)C32)cc1 (configuration not stated) | 40.5* | -1.2 | 38.6 | 27.1 | 8.5
CCOC(=O)c1c(C)oc2c1c(CN1CCN(CCO)CC1)c(O)c1ccccc12 | 4.0 | -2.4 | 2.9 | 8.4 | nt
COc1ccc(NC(=O)/C=C/c2ccc(OC)c(OC)c2)cn1 | -1.2 | -17.0 | -1.3 | -2.5 | nt
COC(=O)C1CN(Cc2ccc(OC)cc2)CCS(=O)(=O)N1Cc1ccccc1 (configuration not stated) | nt | nt | nt | 4.1 | nt
COc1ccc(CN(CCN2CCOCC2)C(=O)c2cc(F)cc(F)c2)cc1OC | nt | nt | nt | -1.4 | nt
Nc1nonc1-n1nnc(C(=O)N/N=C/c2cccc(Cl)c2)c1CSc1ccccc1 | 9.5 | 6.0 | 19.2 | -0.3 | nt
CCCCC1=CC2=CC(=O)C(C)(OC(=O)C3CCCC3)C(=O)C2=CO1 (configuration not stated) | 53.0* | -7.5 | -4.3 | 29.6 | 29.4
Cc1sc2ncnc(N3CCC(C(=O)Nc4nnc(SCc5ccccc5F)s4)CC3)c2c1C | 46.7* | -7.2 | 16.4 | 1.7 | 3.8
O=C(CCn1nnc2ccccc21)N1CCN(c2ccccc2F)CC1 | nt | nt | nt | -3.1 | nt
Cc1nn(Cc2c(Cl)cccc2Cl)c(C)c1NC(=O)c1cnn2c(C(F)F)cc(-c3ccccc3)nc12 | 43.1* | -2.9 | 6.1 | 2.1 | 1.0
SMILES | NadD block | GRIN3A LBD mod | FAS TE block | rCAG binder | NadD inh conf
CCCSC1=N/C(=C\C=C\c2ccco2)C(=O)S1 | 39.9* | 0.9 | 3.2 | 76.4* | 23.8
COC(=O)[C@]12C[C@H](CC(=O)N3CCSCC3)C(=O)N(Cc3ccccc3)C1=C[C@H](COCc1ccccc1)O[C@@H]2C | nt | nt | nt | 4.5 | nt
COCC(=O)Nc1ccc(S(=O)(=O)Nc2onc(C)c2C)cc1 | -2.8 | nt | -0.7 | 2.3 | nt
C/C(=N/NS(=O)(=O)c1ccc(Cl)cc1)c1cccc(NC(=O)c2ccncc2)c1 | -2.5 | -2.4 | -0.4 | 19.5 | nt
Cc1cccc(N2C(=O)c3cccc4c(N5CCCCC5)c([N+](=O)[O-])cc(c34)C2=O)c1C | 11.3 | -3.3 | 21.1 | 2.9 | nt
O=C(O)c1cccc(NC(=O)c2ccccc2NC(=O)c2cccc([N+](=O)[O-])c2)c1 | -5.6 | 0.3 | 1.5 | 30.0 | nt
Cc1ccc(C(=O)Nn2c(N)c(S(=O)(=O)c3ccc(C)cc3)c3nc4ccccc4nc32)cc1 | 30.4* | 6.6 | 16.4 | 29.0 | 31.8
O=C(NC(Cc1c[nH]c2ccccc12)C(=O)N/N=C/c1ccc(Cl)cc1)c1cccs1 (configuration not stated) | 31.2* | 19.5* | 21.5 | 18.1 | 34.6
Cc1ccc(S(=O)(=O)Nc2nc(C)c(C(=O)NNS(=O)(=O)c3ccccc3)s2)cc1 | 0.5 | -1.6 | -7.1 | 13.9 | nt
Cc1cccc(N(CC(=O)NC2CCCC2)C(=O)c2cc3cc4cccc(C)c4nc3s2)c1C | 39.9* | -1.7 | 36.0 | 3.3 | 10.2
O=C(Nc1ccc2c(c1)OCO2)C1Cc2ccccc2CN1S(=O)(=O)c1cccs1 (configuration not stated) | 31.0* | -2.3 | 2.7 | 8.0 | -1.5
CCCCn1c(-c2ccc(C(C)(C)C)cc2)nc2cc3[nH]c(=O)c(C(C)C)nc3cc21 | 35.7* | -7.7 | -9.1 | 17.1 | 4.3
N#C/C(=C/c1ccc(-c2ccc([N+](=O)[O-])cc2)o1)C(=O)Nc1nc(-c2cccs2)cs1 | 48.3* | 3.8 | 0.1 | 14.0 | 6.0
COC(=O)[C@@]12CCCCC3=C1N(CCC3)C(=O)[C@H]2CC(=O)NCCc1ccccc1OC | nt | nt | nt | 0.2 | nt
Cc1ccccc1C(=O)Nc1nc(-c2cccnc2)cs1 | 30.0* | -0.4 | -3.8 | 17.2 | 13.8
CCn1ncc(CNC(=O)C2(C)CC2(Cl)Cl)c1C (configuration not stated) | -5.9 | 0.4 | -5.9 | 2.7 | nt
C[C@@H]1OC(C2CCCCC2)N(C)[C@H]2C[C@H]3c4[nH]c5cccc(-c6ccccc6)c5c4CCN3C(=O)[C@@H]12 (some centres not stated) | nt | nt | nt | 3.0 | nt
Cc1c(CCC(=O)NCCC(=O)O)c(=O)oc2cc3occ(-c4ccccc4)c3cc12 | 8.9 | -0.7 | -1.6 | 30.8 | nt
Cc1ccc(S(=O)(=O)Nc2cccc(-c3ccc(N4CCCCCC4)nn3)c2)cc1C | 42.5* | 2.1 | 38.8 | 16.4 | 35.9
CC(=O)c1ccc(S(=O)(=O)Nc2cccc(-c3ccc4nncn4n3)c2)cc1 | -0.7 | -1.0 | -0.3 | 8.7 | nt
CCCSC1=N/C(=C\c2ccc3c(c2)OCO3)C(=O)S1 | 39.7* | -0.6 | 3.9 | 14.0 | -2.7
COc1ccc(-c2ccc3[nH]c4c(c3c2)CCN2C(=O)[C@@H]([C@H](C)O)[C@@H](N(C)C(=O)Nc3cc(Cl)cc(Cl)c3)C[C@@H]42)cc1 | 30.6* | nt | 41.0 | 11.4 | 23.4
c1ccc(-c2cc(-c3nn4c(-c5ccco5)nnc4s3)c3ccccc3n2)cc1 | 46.6* | 1.3 | 11.8 | nt | 15.2
CCCCc1c(-c2ccccc2OC)ncn1Cc1ccc(OC)c(Cl)c1 | nt | nt | nt | -0.2 | nt
